Each structure is given as a SMILES string. Among all 310,000 compounds or so, about 1,200 (0.39%) were called active. A selection follows. Measured potencies and affinities stand elsewhere. A number with no mark means an inactive call. How the calls were made is not given here.

For the experiment, the target named is Large T antigen (Simian virus 40) (UniProt P03070). Put plainly: TAg ATPase/helicase activity blockers – biochemical (AID 1903). To be noted: SV40 large T antigen ATPase/helicase inhibition assay; at 20 µM; hits give high values.
Chain of Large T antigen (Simian virus 40) (P03070 whole entry, looked up): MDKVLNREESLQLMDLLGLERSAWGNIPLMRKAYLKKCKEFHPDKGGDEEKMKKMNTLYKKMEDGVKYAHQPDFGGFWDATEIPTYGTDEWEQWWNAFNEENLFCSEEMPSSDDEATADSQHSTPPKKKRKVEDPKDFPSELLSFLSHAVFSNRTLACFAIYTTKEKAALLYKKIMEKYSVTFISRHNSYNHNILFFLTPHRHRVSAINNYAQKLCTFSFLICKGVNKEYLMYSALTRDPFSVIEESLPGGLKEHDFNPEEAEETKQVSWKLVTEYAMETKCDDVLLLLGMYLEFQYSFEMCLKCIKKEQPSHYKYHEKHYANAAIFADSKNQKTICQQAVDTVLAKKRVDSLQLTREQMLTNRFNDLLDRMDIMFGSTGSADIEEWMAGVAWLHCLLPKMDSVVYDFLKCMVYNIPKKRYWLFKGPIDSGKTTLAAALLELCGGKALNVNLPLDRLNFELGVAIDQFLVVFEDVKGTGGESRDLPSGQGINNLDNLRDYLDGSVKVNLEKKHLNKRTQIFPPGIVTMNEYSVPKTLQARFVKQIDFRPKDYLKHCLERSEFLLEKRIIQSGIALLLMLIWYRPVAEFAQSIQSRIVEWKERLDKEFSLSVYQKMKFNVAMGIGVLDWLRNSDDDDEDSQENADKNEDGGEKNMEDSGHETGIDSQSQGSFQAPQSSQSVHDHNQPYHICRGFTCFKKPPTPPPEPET
`CN1CCN(C(=O)c2cccn(Cc3ccc(C(F)(F)F)cc3)c2=O)CC1`: the inhibition (usually the change of the read-out against control, counted positive when it falls) was 2.45%. For `CCOC(=O)c1ccc(N2CSC3=C(C#N)C(c4cccs4)CC(=O)N3C2)cc1` (configuration not stated) the value was 28.9%. For `COc1ccc(OC)c(C2CC(=O)N3CN(c4cccc(Cl)c4)CSC3=C2C#N)c1` (configuration not stated) the value was 21.8%; for `COc1ccc(C2CC(=O)N3CN(c4ccc(C)c(Cl)c4)CSC3=C2C#N)cc1` (configuration not stated), 34.4%. Take `COc1ccc(OC)c(C2CC(=O)N3CN(c4ccccc4)CSC3=C2C#N)c1` (configuration not stated): the inhibition was 35.4%.

In the case of `CCOC(=O)c1ccc(N2CSC3=C(C#N)C(c4ccc(OC)cc4OC)CC(=O)N3C2)cc1` (configuration not stated), the inhibition is 31%. `N#CC1=C2SCN(c3ccccc3)CN2C(=O)CC1c1cccs1` (configuration not stated): the inhibition is 25.3%.

`COc1cccc(C2CC(=O)N3CN(c4cccc(Cl)c4C)CSC3=C2C#N)c1OC` (configuration not stated): the inhibition was 25.5%. For the compound `COc1ccc(C2CC(=O)N3CN(Cc4ccco4)CSC3=C2C#N)cc1` (configuration not stated), the inhibition was 36.8%. Next, `COc1ccc(-c2nn(-c3ccccc3)cc2/C=C/C(=O)O)cc1[N+](=O)[O-]`: 18.4%. For `C#CCOCCOCCOCCNc1nc(N2CCN(C(=O)[C@H]([C@@H](C)CC)n3cc([C@@H](N)CC(C)C)nn3)CC2)nc(N2CCN(C(=O)[C@H]([C@@H](C)CC)n3cc([C@@H](N)CC(C)C)nn3)CC2)n1` the value was 3.81%. Next, `CC(C)c1ccc(NC(=O)CSc2ncccc2C(=O)Oc2cccc([N+](=O)[O-])c2)cc1`: 16.9%.

For the compound `CCc1cc2c3c([nH]c2cc1S(=O)(=O)N1CCC2(CC1)OCCO2)CCCC3=O`, the inhibition was -0.36%. For `CCN(C(=O)Cn1cnc2c(nc3n2CCCCC3)c1=O)c1cccc(Cl)c1` the value was 18.9%. `C#CCn1c(=NC(=O)c2cc(-c3cccs3)nc3ccccc23)sc2cc(S(N)(=O)=O)ccc21`: the inhibition was 8.04%. Next, `O=C(O)C1CCCCC1C(=O)Nc1ccc(OCc2ccccc2)cc1` (configuration not stated): 9.44%; `COc1cc(/C=C/c2nc3ccccc3c(=O)[nH]2)cc(Br)c1O`: -2.29%; `CCOC(=O)c1[nH]c2ccccc2c1NC(=O)CC(C)(C)C`: -0.46%. Next, `O=C(O)CCC(=O)Nc1ccc(F)cc1`: 12.5%; `O=C(O)CCC(=O)Nc1ccc(Cc2ccc(NC(=O)CCC(=O)O)cc2)cc1`: 5.94%; `CC1CCCC(NC(=O)C2CCN(S(=O)(=O)c3cnc[nH]3)CC2)C1C` (configuration not stated): 10.4%. Turning to `COc1ccccc1N1CCN(S(=O)(=O)c2cc(C(F)(F)F)cc(C(F)(F)F)c2)CC1`, the inhibition is 4.92%. On to `CCOC(=O)C1(C)NC(c2ccc(O)cc2)C2C(=O)N(c3ccccc3)C(=O)C21` (configuration not stated), for which the inhibition was 2.88%. As for `O=C(Nc1ccc2nc(-c3cccs3)c(-c3cccs3)nc2c1)NC1CC1`, the inhibition is -4.56%. Next, `O=C(NCCO)Nc1ccc2nc(-c3ccco3)c(-c3ccco3)nc2c1`: 52.6%; `O=[N+]([O-])c1ccc(/C=N/N2CCN(Cc3ccccc3)CC2)cc1`: 8.88%; `CCN(CC)c1ccc(C=O)c(OC)c1`: 11.8%.

In the case of `O=C1NN(c2ccc(F)cc2)C(=O)/C1=C\c1cnn(-c2ccccc2)c1`, the inhibition was 2.23%.

For `CN(C)c1ccc(/C=N/N2C(=O)c3ccccc3C2=O)cc1`, the inhibition is 21.5%. For `CCOC(=O)/C=C/c1cnn(-c2ccccc2)c1` the value was -1.48%; for `Cc1ccccc1N1C(=O)c2cccc3cccc(c23)C1=O`, 4.81%; for `CCN(CC)c1ccc(C(=O)N/N=C/c2ccc(OC)cc2OC)cc1`, 0.86%. Next, `COCCNC(=O)CN1CCC(NC(=O)Nc2ccc(C(F)(F)F)cc2)CC1`: 27.4%. For `Cc1cc(C)nc(NNC2=CC(=[N+]3CCCCC3)CC(C)(C)C2)n1` the value was 3.95%; for `CNC(=O)COC(=O)CNC(=O)c1cc(Cl)cc([N+](=O)[O-])c1`, 6.1%; for `C=CCn1c(SCc2cccc(OC)c2)nnc1-c1ccncc1`, 5.97%.

In the case of `CCc1ccc(C2CC(c3ccc(Cl)cc3)=NNC2=O)cc1` (configuration not stated), the inhibition was -1.48%. Next, `Cc1ccnc(N2C3CCC2CC(O)(c2ccccc2)C3)n1` (configuration not stated): 2.55%. Next, `O=C1CCCN1c1nccs1`: 4.21%. Turning to `O=c1c2ccccc2c(C=Nc2ccccc2O)c(O)n1-c1nccs1`, the inhibition was 15.8%. Next, `COc1ccccc1N1CCN(c2nccc(C)n2)CC1`: 11.9%. For `O=C(NCCc1c[nH]c2ccccc12)C1CCN(S(=O)(=O)c2ccccc2F)CC1` the value was 10.5%. For the compound `COc1ccc(S(=O)(=O)Cc2ccc(C(=O)NCc3ccccc3)o2)cc1`, the inhibition is 7.39%.

Consider `Cc1c([N+](=O)[O-])cc(S(=O)(=O)Nc2ccncc2)cc1[N+](=O)[O-]`, for which the inhibition is 1.66%.

For the compound `COc1ccc(/C=C/CN2CCN(Cc3ccc(F)cc3)C(CCO)C2)cc1` (configuration not stated), the inhibition is 10.1%. For `O=C1/C(=C\c2ccco2)SC(=S)N1c1ccccc1` the value was 21.4%; for `CCOC(=O)C1=C(C)N(c2ccc(C)c(C)c2)C(=O)/C1=C\c1ccco1`, 7.58%; for `O=C1NC(=O)N(c2ccccc2)C1=O`, 28.5%. For the compound `O=C1N/C(=C/c2ccc(N3CCCC3)cc2)C(=O)N1c1ccccc1`, the inhibition was 1.12%. Next, `O=C1S/C(=C\C=C\c2ccco2)C(=O)N1c1ccccc1`: 20.3%; `Nc1ccc2c3c(cccc13)C(=O)N(c1ccccc1)C2=O`: 6.29%. Next, `COC(=O)C1=C(C)N(c2ccc(C)c(C)c2)/C(=C/c2ccco2)C1=O`: 13.5%; `O=C1NC(=S)N/C1=C/C=C/c1ccccc1`: -22.6%. Regarding `O=C(OCc1ccccc1)N1CCOCCN(C(=O)OCc2ccccc2)CCOCC1`, the inhibition is 0.08%. Next, `c1ccc(N2CCN(c3nc(-c4cccs4)nc4ccccc34)CC2)cc1`: 17.6%; `COC(=O)c1cccc(C(=O)N2CCCC(C(=O)c3ccccc3OC)C2)c1` (configuration not stated): 2.9%; `Cc1ccccc1CCNC(=O)Cn1ccc2cc(S(=O)(=O)N3CCCC3)ccc21`: 11.1%.

The record behind these values is PubChem BioAssay AID1903 (Southern Research Specialized Biocontainment Screening …, 2009).
